Source: PubChem (National Center for Advancing Translational Sciences (NCATS))
An excerpt weighted towards active compounds, which were near 2.8% of everything screened.
SNCA expr inh: SNCA gene expression inhibition; HEK-293 SNCA-luciferase knock-in, luminescence, 24 h; Potency, µM (top dose mostly 57.2 µM), inactives show at the highest dose activity change, negative = inhibition, usual class: inhibitors; hit rate 0.17% among 140,000; AID 1671194;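 also: potency is read from the fitted curve at half-maximal effect; plate controls were DMSO cells for no effect and cell-free wells for full effect; nearly all actives have a fitted effect of over 45% in size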
SNCA viab count: reduces viability of HEK-293 SNCA reporter cells. HEK-293-SNCA-luc viability, GF-AFC fluorescence, 24 h. Potency, µM (top dose mostly 57.1 µM), inactives show top-dose activity change, negative = cytotoxicity, usual class: cytotoxic. hit rate 0.12% among 150,000;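 also: potency is read from the fitted curve at half-maximal effect; 0% = DMSO-treated cells and -100% = medium-only wells without cells; nearly all actives have a fitted effect of over 30% in size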
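HEK-293-SNCA-luc cells (1500/well) plated 24 h, then exposed 24 h to a dilution series; GF-AFC added 30 min at 37C, fluorescence 405/540 nm; normalised to medium-only and DMSO wells, Hill fit.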
KDM5B inhibitor: blocks human KDM5B histone demethylase activity; KDM5B demethylase, FDH-coupled NADH fluorescence (FDH is formaldehyde dehydrogenase); Potency, µM (highest dose often 57.7 µM), hits mostly inhibitors; hit rate 2.6% among 220,000; AID 1347165; also: potency is read from the fitted curve at half-maximal effect; 0% is about no effect; nearly all actives have a fitted effect of over 70% in size
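Measured: NADH fluorescence change, 30 min, RT. System: KDM5BΔAP 200 nM final, H3K4me3 peptide, α-KG, Fe(II), ascorbate, NAD⁺ plus FDH, pH 7.5 HEPES. Compounds: titrated, 10 min pre-incubation with enzyme.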
IP6K1 inhibitor: inhibitors of human IP6K1. IP6K1 kinase, ADP-Glo luminescence, 2 h; stronger effect = lower value. activity change, % (series mostly up to about 58 µM). hit rate 0.81% among 140,000. AID 1645851; in the data active = activity change below about -25%; also: % is scaled to controls: 0 for no effect and ±100 for the full control effect
Target sequence (Q92551 whole entry, looked up): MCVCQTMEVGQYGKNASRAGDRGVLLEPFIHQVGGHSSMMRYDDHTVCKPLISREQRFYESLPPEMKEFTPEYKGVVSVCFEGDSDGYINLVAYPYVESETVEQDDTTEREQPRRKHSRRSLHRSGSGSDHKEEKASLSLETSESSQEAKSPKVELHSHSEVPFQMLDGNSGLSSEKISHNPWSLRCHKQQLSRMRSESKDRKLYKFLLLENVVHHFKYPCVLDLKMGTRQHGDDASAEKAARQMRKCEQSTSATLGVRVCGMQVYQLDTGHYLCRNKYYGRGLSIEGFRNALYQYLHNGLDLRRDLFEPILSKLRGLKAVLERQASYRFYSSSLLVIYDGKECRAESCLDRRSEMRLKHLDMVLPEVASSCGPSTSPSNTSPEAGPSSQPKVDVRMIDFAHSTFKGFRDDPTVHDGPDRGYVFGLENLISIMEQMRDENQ
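ADP-Glo luminescence measures ADP made by human IP6K1 during a 2 h RT reaction with ATP/IP6 (mix at 1.3 mM/130 uM); top library doses 57.5 and 19.1 uM final.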
IP6K1 inh cnf: human IP6K1 inhibition, confirmatory | hit rate 13% among 1,200 | Potency, µM (titrated, usually from 49 µM), for inactives: at the highest dose activity change, negative = inhibition, usual class: inhibitors | recombinant IP6K1 kinase, ADP-Glo luminescence, 2 h | shares compounds with IP6K1 inhibitor; also: potency is read from the fitted curve at half-maximal effect; % is scaled to controls: 0 for no effect and ±100 for the full control effect; nearly all actives have a fitted effect of over 65% in size
Active calls of the source: *; i = inactive; ? = inconclusive; nt = no result given; [ ] = dose if it differs, or a comment. Unless noted, calls follow the shape of the dose curve; as a rule, active = well fitted curve in the direction sought with a large enough effect; inconclusive = small, poorly fitted or top-dose-only effect, or another doubt; inactive = no such curve, though single readings can be large; an effect the other way counts as inactive or inconclusive.

SMILES | SNCA expr inh | SNCA viab count | KDM5B inhibitor | IP6K1 inhibitor | IP6K1 inh cnf
Cn1nnnc1Sc1ncnc2scc(-c3ccc4c(=O)ccoc4c3)c12 | nt | nt | nt | nt | -17%
COCCNC(=O)c1nc2c(o1)CCN(Cc1cccc(F)c1F)CC2 | 13%[87.6 µM] | 3%[87.6 µM] | ? | 6 | nt
CCC(=O)N1CCc2cc(Br)cc(S(=O)(=O)CCC(=O)N3CCN(c4ccccc4OC)CC3)c21 | 3% | 1% | i | -27* | -6%
Cc1cc(C)cc(NC(=O)CN(C)S(=O)(=O)c2ccc3[nH]c4c(c3c2)CCCC4)c1 | ? | -17% | ? | 16 | nt
O=C(Nc1cc2cc[nH]c2cn1)c1ccccc1 | 1.5µM* | ? | nt | -28* | ?
c1ccc(Nc2ncc(-c3ccccc3)c3c2OCC3)cc1 | 117%[87.6 µM] | 5%[87.6 µM] | i | -10 | nt
COc1ccc(Nc2nc(N)c(C(=O)c3ccc(C)cc3C)s2)cc1Cl | nt | nt | i | nt | nt
CCN1CCN(C(c2ccc(F)cc2)c2sc3nc(-c4ccco4)nn3c2O)CC1 (configuration not stated) | 46% | ? | i | -29* | ?
Cc1cc2nc3n(c(=O)c2n1CC(=O)Nc1ccc(F)c(Cl)c1)CCCCC3 | 0% | 8% | i | 3 | nt
Cc1ccc(NS(=O)(=O)c2ccc3[nH]c4c(c3c2)CCCC4)cc1N(C)C | ? | -23% | ? | -27* | -7%
Cc1ccc(-c2ccc3nnc(CNC(=O)Cc4ccc(F)cc4)n3n2)cc1C | -18% | 5% | ? | -12 | nt
CC(=O)N(Cc1cccnc1)c1nc2ccc(F)cc2s1 | 51% | -7% | i | -2 | nt
Cc1csc(Nc2ccc3c(n2)CN(Cc2ccccc2C)C(=O)CO3)n1 | ? | ? | ? | -2 | nt
CCCN(C)c1nccnc1OC1CCN(C(=O)c2ccccc2OC)C1 (configuration not stated) | 29% | -9% | 28µM* | 12 | nt
Cc1cccc(C(=O)N2CCC(Cc3nc(-c4cnccn4)no3)CC2)c1 | -11% | -11% | i | -27* | 4%
Cc1noc(C)c1CCC(=O)NCc1cccnc1N1CCOCC1 | 44% | -2% | ? | -4 | nt
CNC(=O)c1cc(-c2ccc(C)cc2)cc2c1OCCN2Cc1cccnc1 | -14%[87.6 µM] | -5%[87.6 µM] | ? | -29* | ?
CCOc1nccn2c(-c3ccc(CNc4ccc(OC)nc4)cc3)cnc12 | -29%[87.6 µM] | -8%[87.6 µM] | ? | -36* | ?
CSc1ccc(CCNC(=O)Cn2nc(C)n3c(cc4sccc43)c2=O)cc1 | 2% | 7% | i | -80* | -2%
CCc1noc(-c2ccn3c(CNC(=O)Cc4c[nH]c5ccccc45)nnc3c2)n1 | 0% | -7% | ? | 13 | nt
CCOc1ccc(CNC(=O)C2CCCN(c3nn4cc(-c5ccc(OC)cc5)nc4s3)C2)cc1 (configuration not stated) | 80% | -9% | i | -37* | ?
CN(C)c1ccc(CN2CCNc3cnc(-c4ccccc4)cc3C2)cc1 | 29%[87.6 µM] | -13%[87.6 µM] | ? | -14 | nt
Cc1nc2ccccc2n1CCC(=O)N1C[C@@H](C)[C@](O)(C(C)C)C1 | 9% | 2% | i | -37* | -9%
O=C(Cn1cc(S(=O)(=O)Cc2cccc(Cl)c2)c2ccccc21)Nc1ccc(F)c(Cl)c1 | -26% | -17% | i | -37* | 0%
COCC(=O)N1CCc2c(sc3ncnc(N4CCN(C)CC4)c23)C1 | -3% | 5% | i | -1 | nt
COc1ccc(Cl)cc1NC(=O)Cn1ncc2c3ccccc3n(Cc3ccccc3)c2c1=O | 11% | 2% | ? | -27* | -2%
OC[C@H]1C[C@@H](NCc2cccc3c2OCO3)[C@H](O)[C@@H]1O | 2%[87.6 µM] | 1%[87.6 µM] | i | -26* | ?
O=C(NC1CCc2nnc(C3CC3)n2CC1)C1CC=CCC1 (configuration not stated) | 44% | -3% | i | -3 | nt
